We go through 18 compounds from PubChem BioAssay (NCI).

Test systems include SK-MEL-2 melanoma; EKVX NSCLC; UO-31 renal; TK-10 renal; ACHN renal; CAKI-1 renal; A498 renal; CCRF-CEM leukemia; MOLT-4 leukemia; SN12C renal.
Assay in all cases: NCI-60 one-dose screen, 48 h (100 = growth as untreated, 0 = no growth, -100 = all killed)
Common to all, as to conditions: 10 µM

The panel holds about 83,000 compounds, 20% with a hit somewhere; the sample as a whole holds those more often.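 Testing used 96-well plates and a 48-hour single-concentration exposure. Example: -40 means 40% of the starting cells died.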 A number with no mark means an inactive call. Calls of active or inactive are those of the source. How the source made its calls: active means growth percent below 10; inactive means the rest.

With `CC(C)c1[nH]nc2c(NCc3ccc(-c4ccccn4)cc3)nc(SCCN(C)C)nc12`, the growth was -65.6% (active) in the experiment with SK-MEL-2 melanoma; -5.89% (active) in the experiment on EKVX NSCLC; 16.7% in the experiment with UO-31 renal; 6.52% (active) in the experiment on TK-10 renal; 7.84% (active) with ACHN renal; 18.9% in the experiment on CAKI-1 renal. In addition, the growth in the experiment with A498 renal is -66.3% (active); in the experiment on CCRF-CEM leukemia it was 1.67% (active); in the experiment with MOLT-4 leukemia, -8.11% (active).
In the case of `C(=C\c1nc2ccccc2s1)/c1ccc(N2CCOCC2)s1`, the growth is 81.2% in the experiment with SK-MEL-2 melanoma; 87.8% in the experiment with EKVX NSCLC; 93.8% in the experiment on SN12C renal; 89.6% with TK-10 renal; 63.4% in the experiment on ACHN renal; 83.3% in the experiment on CAKI-1 renal. For the same compound, the growth was 86.4% with A498 renal, 58.2% in the experiment on CCRF-CEM leukemia and 51% with MOLT-4 leukemia.
Consider `C[C@]12CC[C@H]3[C@@H](CCC4=CC(=O)CC[C@@]43C)[C@@H]1CC[C@@H]2c1csc(N)n1`, for which the growth in the experiment with SK-MEL-2 melanoma was 62.9%; in the experiment with EKVX NSCLC, 23.6%; with UO-31 renal it was 44%; with TK-10 renal, 87.3%; in the experiment with ACHN renal it was 77.2%; with CAKI-1 renal, 47.3%. Besides, the values for the growth in the experiment on A498 renal, in the experiment with CCRF-CEM leukemia and with MOLT-4 leukemia were 84.3%, 42.1% and 27.7%, respectively.
On to `CCCC(C)c1ccc(OCCCCCCN2CCNCC2)cc1` (stereo not given), for which the growth with SK-MEL-2 melanoma is 79%; in the experiment with EKVX NSCLC it was 67.3%; in the experiment on UO-31 renal, 78.7%; with TK-10 renal, 85%; in the experiment on ACHN renal, 49.5%; in the experiment with CAKI-1 renal, 18.2%. Besides, the results for the growth in the experiment with A498 renal, with CCRF-CEM leukemia and in the experiment on MOLT-4 leukemia were 50.5%, 4.49% (active) and -27.6% (active), respectively.
Turning to `O=C1CC[C@@H](C(=O)N[C@H]2CSSC[C@@H](C(=O)NCCc3ccccc3)NC(=O)[C@H](Cc3ccccc3)NC(=O)[C@@H]3CCCN3C(=O)[C@@H]3CCCN3C2=O)N1`, the growth with SK-MEL-2 melanoma is 94.2%; in the experiment on EKVX NSCLC it was 101%; in the experiment on UO-31 renal, 99.1%; in the experiment with TK-10 renal it was 86.9%; in the experiment with ACHN renal, 104%; with CAKI-1 renal, 97.3%. The growth with A498 renal is 91.2%; with CCRF-CEM leukemia, 69.4%; with MOLT-4 leukemia, 85.8%.
As to `COc1ccc(-c2nnc(N3CCN(C(=O)CN4CCN(c5ccc(Cl)cc5)CC4)CC3)nc2-c2ccc(OC)cc2)cc1`, the growth is 65.7% in the experiment on SK-MEL-2 melanoma; 45.4% with EKVX NSCLC; 57.5% with SN12C renal; 90.6% in the experiment on TK-10 renal; 85% with ACHN renal; 73.7% in the experiment with A498 renal. Besides, the growth in the experiment with CCRF-CEM leukemia is 47.2%; with MOLT-4 leukemia, 8.77% (active).
Regarding `CCC(CCNc1cc(OC)cc2cccnc12)CN1C(=O)c2ccccc2C1=O` (stereo not given), the growth in the experiment with SK-MEL-2 melanoma is 108%; in the experiment with EKVX NSCLC it was 95.5%; in the experiment with UO-31 renal, 94.7%; in the experiment on TK-10 renal, 119%; in the experiment on ACHN renal, 102%; in the experiment with CAKI-1 renal, 92.8%. The growth in the experiment on A498 renal is 117%; in the experiment on CCRF-CEM leukemia, 99.3%; in the experiment with MOLT-4 leukemia, 108%.
As for `N#Cc1c2c([nH]c(=O)c1C(N)=O)CCCCC2`, the growth is 98.7% in the experiment with SK-MEL-2 melanoma; 104% in the experiment with EKVX NSCLC; 85.2% with UO-31 renal; 95.4% with TK-10 renal; 104% in the experiment with ACHN renal; 99.3% in the experiment with CAKI-1 renal. The results for the growth with A498 renal, with CCRF-CEM leukemia and with MOLT-4 leukemia were 89.8%, 95% and 117%, respectively.
Turning to `COc1ccc2nc(/C=C/c3ccc(N(C)C)cc3)sc2c1`, the growth with SK-MEL-2 melanoma is 101%; in the experiment with EKVX NSCLC, 96.9%; with SN12C renal, 91.4%; in the experiment on TK-10 renal, 103%; in the experiment on ACHN renal, 104%; with CAKI-1 renal, 97.6%. The growth with A498 renal was 71.7%; in the experiment with CCRF-CEM leukemia it was 82.6%; in the experiment with MOLT-4 leukemia, 77.7%.
Regarding `C[C@H](NC(=O)[C@@H]1CSSC[C@@H](NC(=O)Cc2nc3ccccc3cc2O)C(=O)NCC(=O)N1C)c1ccccc1`, the growth was 82.3% in the experiment with SK-MEL-2 melanoma; 99.5% with EKVX NSCLC; 92% in the experiment with UO-31 renal; 109% in the experiment with TK-10 renal; 96.8% in the experiment on ACHN renal; 99.7% in the experiment with CAKI-1 renal. In addition, the results for the growth in the experiment with A498 renal, with CCRF-CEM leukemia and with MOLT-4 leukemia were 120%, 20.1% and -17.2% (active), respectively.
Turning to `COc1cc(C2=Nc3c/c(=C\c4c(O)[nH]c5ccc(Cl)cc45)ccc3=N2)cc(OC)c1OC`, the growth is 31.1% with SK-MEL-2 melanoma; 77.7% in the experiment with EKVX NSCLC; 35.5% in the experiment on UO-31 renal; 35% with TK-10 renal; 73.2% with ACHN renal; 50.4% in the experiment on CAKI-1 renal. Moreover, the growth in the experiment on A498 renal is 93.4%; with CCRF-CEM leukemia, 8.61% (active); with MOLT-4 leukemia, 10.3%.
For `Cc1cc(O)c(C2=NN(c3ccc(S(N)(=O)=O)cc3)C(c3ccc(N(C)C)cc3)C2)c(C)c1Cl` (stereo not given), the growth in the experiment on SK-MEL-2 melanoma is 92.5%; in the experiment on EKVX NSCLC, 51.1%; in the experiment with SN12C renal, 74.8%; in the experiment with TK-10 renal it was 113%; in the experiment on ACHN renal, 88.6%; with A498 renal it was 74.3%. The results for the growth in the experiment with CCRF-CEM leukemia and with MOLT-4 leukemia were 28% and 27.3%, respectively.
Regarding `O=S(=O)(NCCO)c1ccc(OCCOc2ccc(S(=O)(=O)NCCO)cc2)cc1`, the growth with SK-MEL-2 melanoma is 100%; in the experiment on EKVX NSCLC, 99.1%; in the experiment with UO-31 renal it was 81.9%; in the experiment on TK-10 renal it was 99.5%; in the experiment on ACHN renal, 101%; in the experiment with CAKI-1 renal, 94.2%. In addition, the growth was 86.1% with A498 renal, 102% with CCRF-CEM leukemia and 99.6% in the experiment with MOLT-4 leukemia.
For the compound `CCN(CC)c1ccc(/C=C/C2=[N+](C)c3ccccc3C2(C)C)c(C)c1`, the growth in the experiment on SK-MEL-2 melanoma is -12.7% (active); with EKVX NSCLC, 10.6%; with UO-31 renal, 8.27% (active); with TK-10 renal, 9.49% (active); in the experiment with ACHN renal, 5.97% (active); with CAKI-1 renal, 15.5%. In addition, the growth with A498 renal is 3.94% (active); in the experiment on CCRF-CEM leukemia, 4.91% (active); in the experiment on MOLT-4 leukemia it was -20.4% (active).
Turning to `C#CCNCCN1C(=O)c2ccc3c4c(ccc(c24)C1=O)C(=O)N(CCNCC#C)C3=O`, the growth was 58.6% in the experiment on SK-MEL-2 melanoma; 55.7% with EKVX NSCLC; 29.5% in the experiment on UO-31 renal; 51.7% in the experiment on TK-10 renal; 22.9% with ACHN renal; 49.8% with CAKI-1 renal. Moreover, the growth is 94.1% with A498 renal, 40.2% in the experiment with CCRF-CEM leukemia and 20% in the experiment with MOLT-4 leukemia.
Turning to `O=C(O)CNS(=O)(=O)c1ccc(OCCOc2ccc(S(=O)(=O)NCC(=O)O)cc2)cc1`, the growth with SK-MEL-2 melanoma is 98.5%; in the experiment with EKVX NSCLC, 102%; in the experiment on UO-31 renal, 85.7%; in the experiment with TK-10 renal, 92.7%; with ACHN renal, 102%; in the experiment with CAKI-1 renal, 99.5%. Also, the growth is 96.4% in the experiment with A498 renal, 112% in the experiment with CCRF-CEM leukemia and 106% in the experiment on MOLT-4 leukemia.
As to `CCCCn1c(=O)[nH]c2c(c1=O)C(c1ccc(Cl)cc1)c1c([nH]c(=O)n(CCCC)c1=O)N2`, the growth in the experiment with SK-MEL-2 melanoma is 108%; in the experiment with EKVX NSCLC, 99.9%; with UO-31 renal it was 94.9%; in the experiment on TK-10 renal it was 91.3%; in the experiment with ACHN renal, 105%; with CAKI-1 renal, 95.6%. Also, the growth with A498 renal was 103%; with CCRF-CEM leukemia, 108%; in the experiment with MOLT-4 leukemia it was 104%.
For `O=c1cc(CSc2nnc(-c3ccccc3)n2-c2ccc(F)cc2)c2ccc3ccccc3c2o1`, the growth was 79.7% with SK-MEL-2 melanoma; 95.3% in the experiment on EKVX NSCLC; 65.6% in the experiment with UO-31 renal; 104% in the experiment on TK-10 renal; 99% with ACHN renal; 88.6% with CAKI-1 renal. For the same compound, the figures for the growth in the experiment with A498 renal, in the experiment on CCRF-CEM leukemia and in the experiment with MOLT-4 leukemia were 118%, 108% and 82.7%, respectively.
